Many of the other results were omitted from the sample, so hits are more common in it than they were.
12-LOX inh: inhibitors of human 12S-lipoxygenase ALOX12; purified 12hLO, xylenol orange hydroperoxide absorbance; Potency, µM (doses to about 108 µM), inactives show at the top dose activity change, negative = inhibition, actives largely listed as inhibitors; hit rate 1.1% among 580,000; AID 1671190; further: potency means the concentration at half of the fitted maximal effect
Target sequence (P18054 whole entry, looked up): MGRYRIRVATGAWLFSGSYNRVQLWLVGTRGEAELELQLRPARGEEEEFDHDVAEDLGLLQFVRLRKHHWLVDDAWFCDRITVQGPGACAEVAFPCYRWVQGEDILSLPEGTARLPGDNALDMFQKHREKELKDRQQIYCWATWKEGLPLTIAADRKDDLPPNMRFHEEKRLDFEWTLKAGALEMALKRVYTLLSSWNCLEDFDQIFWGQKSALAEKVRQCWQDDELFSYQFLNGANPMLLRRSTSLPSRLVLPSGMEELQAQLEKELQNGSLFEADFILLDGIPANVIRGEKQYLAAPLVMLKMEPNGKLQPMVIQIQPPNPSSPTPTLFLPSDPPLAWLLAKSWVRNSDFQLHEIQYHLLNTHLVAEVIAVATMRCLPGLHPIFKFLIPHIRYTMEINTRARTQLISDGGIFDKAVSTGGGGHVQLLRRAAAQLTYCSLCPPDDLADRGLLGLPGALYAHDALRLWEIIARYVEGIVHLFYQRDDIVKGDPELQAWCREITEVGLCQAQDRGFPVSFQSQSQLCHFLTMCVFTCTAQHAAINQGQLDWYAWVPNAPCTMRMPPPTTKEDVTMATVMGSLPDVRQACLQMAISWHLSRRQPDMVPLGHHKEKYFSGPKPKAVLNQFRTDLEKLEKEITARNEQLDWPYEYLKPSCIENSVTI
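Purified human 12hLO (150 nM final) in 25 mM Hepes, 0.01% Triton X-100, pH 7.0 was preincubated 15 min at room temperature with compound. Then 40 uM arachidonic acid was added, 30 min. Hydroperoxide was read by Fe-XO absorbance ratio 573/405 nm.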
HT1080-NT tox: kills 2HG-producing HT-1080-NT fibrosarcoma cells. HT-1080-NT fibrosarcoma viability, CellTiter-Glo ATP luminescence, 48 h. Potency, µM (titrated, usually from 46.1 µM), without a hit: top-dose activity, negative = less viability, hits mostly cytotoxic. hit rate 1.6% among 360,000;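 further: NT is the 2HG producing partner of a matched IDH1 knockdown line; potency means the concentration at half of the fitted maximal effect; 0% = DMSO-treated cells and -100% = media-only wells without cells; nearly all actives have a fitted effect of over 55% in size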
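Fibrosarcoma NT cells, 750 per well in 5% FBS RPMI, were exposed to compound for 48 hours. Viability: CellTiter-Glo luminescence.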
TDP1 cell CPT: DT40-hTDP1 cell growth loss with CPT | chicken DT40 Tdp1-/-;hTDP1 cells + 20 nM CPT, ATP luminescence, 48 h | Potency, µM (doses to about 46.2 µM), without a hit: top-dose activity change, negative = growth inhibition, actives largely listed as inhibitors | hit rate 12% among 420,000; further: potency means the concentration at half of the fitted maximal effect; nearly all actives have a fitted effect of over 55% in size
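Chicken DT40 Tdp1-/- cells complemented with human TDP1, 400 cells/well, exposed to compounds plus 20 nM camptothecin for at least 48 h at 37 C; viability read as ATP content by CellTiter-Glo luminescence.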
HT1080 IDH1KD tx: toxicity to HT-1080 IDH1 knockdown cells (counter line) | Potency, µM (highest dose often 46.1 µM), without a hit: at the top dose activity, negative = toxicity, most hits filed as cytotoxic | hit rate 2% among 360,000 | HT-1080 IDH1 knockdown viability, ATP luminescence, 48 h;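 further: potency means the concentration at half of the fitted maximal effect; 0% = DMSO wells and -100% = cell-free medium wells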
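Cytotoxicity counter-line: IDH1KD HT-1080, 48 h, CellTiter-Glo. Curves classed by r2, magnitude and activity.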
IL1B secr inh: blocks inflammasome-driven IL-1 beta release. activity change, % at 57.5 µM. AID 743279. hit rate 4.7% among 360,000. THP-1 LPS/ATP IL-1B secretion, AlphaLISA, 16 h; hits give low values; in the data active means activity change below about -50%; inconclusive means mostly about -30% to -49%
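THP-1 cells pretreated 1 hr with compounds (up to 57.5 uM final), then stimulated with LPS (250 ng/mL final) plus ATP (1.25 mM final); secreted IL-1B measured by AlphaLISA after 16 hr, decreased signal indicating inhibition.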
DT40 TDP1 no CPT: qHTS for Inhibitors of human tyrosyl-DNA phosphodiesterase 1 (TDP1): qHTS in cells in absence of CPT. DT40 Tdp1-/- hTDP1 cells, no CPT, ATP luminescence, 48 h. Potency, µM (highest dose often 46.2 µM), for the others: top-dose activity change, negative = growth inhibition, hits mostly inhibitors. hit rate 15% among 420,000. AID 686978, 2013; further: potency means the concentration at half of the fitted maximal effect; nearly all actives have a fitted effect of over 55% in size
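Seeded 400 DT40-hTDP1 cells/well (vehicle DMSO, no 20 nM CPT); pinned compounds; ≥48 hr at 37 °C; CellTiter-Glo luminescence as viability measure.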
The depositor's hits bear a star; ? = inconclusive; · = no result given; [ ] = remark or other dose. Unless noted, the call rests on the fitted dose curve; in most records, active means well fitted curve in the direction sought with a large enough effect; inconclusive means small, poorly fitted or top-dose-only effect, or another doubt; inactive means no such curve, though single readings can be large; an effect the other way counts as inactive or inconclusive. Unless noted, on the % scale 0 is the no-effect control and ±100 the full control effect.

SMILES	12-LOX inh	HT1080-NT tox	TDP1 cell CPT	HT1080 IDH1KD tx	IL1B secr inh	DT40 TDP1 no CPT
CCOC(=O)N(O)c1ccc(C=Cc2ccccc2)cc1	-16%	3%	12µM*	0%	?	15µM*
CC(=O)N1c2ccc(S(=O)(=O)NCCC(=O)NCCc3cccc(C)c3)cc2CC1C (stereo not given)	-2%	9%	?	4%	-1	-22%
Cc1onc(-c2ccccc2)c1C(=O)OCCOc1ccccc1F	-9%	-19%	?	-11%	-23	?
Cc1cc(C)nc(-n2nc(C)cc2NC(=O)CNC2CCCCC2)n1	-15%	-8%	-15%	-4%	-1	-16%
COc1ccc(N(Cc2cccs2)C(=O)Nc2cccc(Cl)c2)cc1	16µM*	·	?	·	·	?
Cc1ccc(Cl)cc1N1CCN(c2cc(C3CC(O)C3)ncn2)CC1 (stereo not given)	68%	·	·	·	·	·
CCOc1cc2c(C#N)c(N3CCCCC3)nc(N)c2c(N)n1	19%	-25%	?	-19%	0	?
CC(=O)N1CCN(c2oc(/C=C/c3ccc(F)cc3)nc2C#N)CC1	-3%	·	·	·	·	·
Cc1nccn1CCC1CCN(c2nccc(-c3ccccn3)n2)CC1	23%	·	·	·	·	·
Cc1nc2ccc(C(=O)N3CCN(CC(=O)NCc4ccccc4)CC3)cc2nc1C	16%	·	·	·	·	·
Cc1ccc(Nc2c(-c3ccccn3)nc3ccc(C)cn23)cc1	0%	?	3.3µM*	?	0	7.3µM*
Cc1noc(C)c1S(=O)(=O)N(CC(=O)Nc1ccc(F)cc1F)c1ccc(C(C)C)cc1	-21%	·	?	·	·	21µM*
Cc1ccccc1Cn1nc(C)c(NC(=O)C2c3ccccc3Oc3ccccc32)c1C	8%	-1%	12µM*	6%	17	15µM*
CC1=[N+]([O-])C(c2ccc(Cl)cc2Cl)N(O)C1(C)C (stereo not given)	5%	·	·	·	·	·
CCN(CC)c1ccc(/C=C/C(=O)c2ccc(Br)cc2)cc1	13%	-3%	16µM*	-13%	-65*	?
O=C(NCC(c1cccnc1)N1CCc2ccccc2C1)C(=O)Nc1ccccc1F (stereo not given)	-2%	·	15µM*	·	·	21µM*
O=C1NC(C(=O)NCc2ccc(Cl)cc2)Cn2cccc21 (stereo not given)	-2%	·	·	·	·	·
O=C(Oc1ccc(/C=N/Nc2nc(N3CCCCC3)nc(N3CCCCC3)n2)cc1)c1ccco1	7%	2%	?	4%	-2	16µM*
CCOC(=O)C1C(=O)CC(C)(O)C(C(=O)OCC)C1c1ccco1 (stereo not given)	-10%	-1%	18µM*	-6%	7	21µM*
COc1ccc(CNC(=S)N/N=C/c2ccc(OC)c(OC)c2)cc1	140%	-9%	3%	?	8	2%
N#C/C(=C(/O)COC(=O)CSc1ccc(Cl)cc1)c1nc2ccccc2[nH]1	-14%	-3%	18µM*	-3%	-102*	5.2µM*
CC1(Cc2ccc(F)cc2)C(=O)Nc2ccc(-c3cccnc3)cc21 (stereo not given)	-1%	10%	23µM*	6%	91	10µM*
Cc1ccc(S(=O)(=O)N2CCOCC2)cc1NC(=O)c1cc(-c2ccccn2)nc2ccccc12	8%	?	?	?	-51*	-27%
CC1CCN(c2ccc3nnc(CCC(=O)N4CCN(c5ccccc5F)CC4)n3n2)CC1	-14%	0%	23µM*	13%	-12	15µM*
Cc1nc2c(=O)n(-c3ccc(F)cc3F)nc(C)c2s1	?	-4%	5%	-9%	-6	-5%
SMILES	12-LOX inh	HT1080-NT tox	TDP1 cell CPT	HT1080 IDH1KD tx	IL1B secr inh	DT40 TDP1 no CPT
COc1ccc(CN(Cc2cccnc2)S(=O)(=O)c2ccc(-n3cnnn3)c(C)c2)cc1OC	?	-25%	?	7%[9.24 µM]	?	?
CCOc1cccc(N2CCN(CCNC(=O)Nc3ccc(C)cc3)CC2)c1C	9%	-5%	?	-3%	-68*	?
O=C(NC(=S)Nc1ccc(Cl)cn1)C(c1ccccc1)c1ccccc1	0%	2%	?	6%	1	23µM*
COc1cccc(CN2CCN(C(=O)c3cc(-c4ccncc4)nc4ccc(C)cc34)CC2)c1	24%	-14%	23µM*	-19%	-14	16µM*
CCc1ccccc1NC(=O)CN(c1cccc(C)c1C)S(C)(=O)=O	1%	·	1%	·	·	-2%
COc1ccc(CCC(=O)Nc2ccc(OC)c(S(=O)(=O)N3CCCCC3)c2)cc1OC	48%	3%	21µM*	-21%	0	?
Cc1ccc(S(=O)(=O)c2cn(C)c3cc(N4CCN(c5ccccc5)CC4)c(F)cc3c2=O)cc1	-11%	·	?	·	·	7.3µM*
CC(C)C1CCN(C(=O)C2CCC(=O)N(CCc3ccc(Cl)cc3)C2)CC1 (stereo not given)	9%	0%	?	-1%	-26	?
Cc1ccc(C(C)C)c(OCc2nnc(SCC(=O)Nc3ncc(C)s3)n2C)c1	8%	-2%	18µM*	5%[9.24 µM]	13	?
CCCc1nnc(NC(=O)CCC(=O)N2CCN(Cc3ccccc3)CC2)s1	-10%	2%	-19%	11%	46	14%
CCOC(=O)c1sc(NC(=O)c2cc(-c3ccc(C)cc3)nc3ccccc23)c(C#N)c1C	?	16µM*	21µM*	?	-5	16µM*
Cc1cc(C)nc(NC2=NCC(=O)N2c2cc(Cl)cc(Cl)c2)n1	?	9%	-2%	7%	5	-27%
O=C(CCC1CCCCC1)NCCN1C2=NC[C@H](Cc3ccccc3)N2C[C@H]1Cc1ccc(O)cc1	-25%	-8%	21µM*	2%	-24	18µM*
CCOC(=O)Cn1nnc(-c2ccc(SC)cc2)n1	0%	6%	7%	11%	17	-2%
Cc1nc(NC2CC2)sc1C(=O)NCc1ccco1	2%	·	·	·	·	·
Cc1[nH]cnc1C(=O)N1CCC2(CC1)CC(C(=O)O)N(C(=O)C1CC1)C2 (stereo not given)	7%	·	·	·	·	·
Nc1ccc(N(CCO)CCO)cc1	432%	-15%	12µM*	-8%	-8	21µM*
COCCn1c(N2CCC(Cc3ccccc3)CC2)nc2c1c(=O)[nH]c(=O)n2C	8%	·	·	·	·	·
CCn1cc([C@@H]2C[C@H]3CN(Cc4cccc(Cl)c4)C(=O)[C@]34CCCN24)c(C)n1	-2%	14%	2%	-4%	3	-12%
CC(=Nc1ccccc1)C1=C(O)C(Cc2cccc(F)c2)NC1=O (stereo not given)	?	0.026µM*	0.0058µM*	?	71	0.1µM*
Cc1c(CCOC(=O)c2ccc([N+](=O)[O-])cc2)sc[n+]1CC(=O)c1ccccc1	-17%	12%	-23%	2%	-22	?
